MARV entry inh = blocks Marburg virus binding to or entry into cells; hit rate 1.8% among 300,000; Potency, µM (series often up to 37.8 µM), for inactives: at the top dose activity change, negative = inhibition, most hits filed as inhibitors; Marburg virus pseudotyped entry inhibition, cell reporter; calls by dose curve; tested in HEK293 cells; further: potency means the concentration at half of the fitted maximal effect; on the % scale 0 is the no-effect control and ±100 the full control effect
FMDV antiviral = blocks foot and mouth disease virus; FMDV antiviral cell-based qHTS; Potency, µM (highest dose often 57.9 µM), for inactives: at the top dose activity change, negative = inhibition, usual class: inhibitors; hit rate 1.2% among 410,000; AID 1159524; calls by dose curve; tested in HEK293T cells; further: read-out not given here; potency means the concentration at half of the fitted maximal effect; on the % scale 0 is the no-effect control and ±100 the full control effect; nearly all actives have a fitted effect of over 45% in size
Cycloheximide cs = affects cycloheximide protein synthesis inhibition readout, counter-screen; cell reporter, cycloheximide protein synthesis inhibition counterscreen; max response, %; hit rate 12% among 300,000; in the data active means max response mostly above about 13%, no sharp cut-off; inactive means mostly below about 14%; further: read at 38.3 µM for the half of the compounds with a filed dose; 0% is about no effect
Lassa entry inh = inhibitors of Lassa virus binding or cell entry | Lassa virus pseudotype entry inhibition, cell reporter | Potency, µM (doses to about 37.9 µM), for the others: top-dose activity change, negative = inhibition, usual class: inhibitors | hit rate 1.2% among 300,000 | AID 540256; calls by dose curve; tested in HEK293 cells; further: potency means the concentration at half of the fitted maximal effect; on the % scale 0 is the no-effect control and ±100 the full control effect; nearly all actives have a fitted effect of over 50% in size
Shiga inhibitor = inhibitors of Shiga toxin in Vero cells; hit rate 9.2% among 290,000; inhibition, % at 38.7 µM; Vero cells, Shiga toxin protein synthesis inhibition reporter; in the data active means inhibition mostly above about 28%, no sharp cut-off; inactive means mostly below about 43%; further: 0% is about no effect
HCV inhibitor = blocks hepatitis C virus; hit rate 3.4% among 340,000; AID 651820; Huh7.5.1 HCVcc-Cre infection, luciferase reporter, 44 h; Potency, µM (series often up to 41.8 µM), without a hit: at the highest dose activity change, negative = inhibition, usual class: inhibitors; active means well fitted inhibition curve with a large enough effect; inconclusive means small, poorly fitted or top-dose-only effect, or another doubt; inactive means no such curve, though single readings can be large or run the other way; further: potency means the concentration at half of the fitted maximal effect; on the % scale 0 is the no-effect control and ±100 the full control effect
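Reporter virus HCVcc-Cre (~0.5 moi) infects cells exposed to compound; seeding density 1,000 cells/well with 4 h settling beforehand. Luminescence, 15 sec read, taken 44 h post-infection following a 15 min RT substrate incubation.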
An asterisk follows results filed as active; ? = inconclusive; / = no result shown; [ ] = another dose, or the depositor's remark. Most compounds without a hit are left out; they make up all but 13% or so of the library.

SMILES	MARV entry inh	FMDV antiviral	Cycloheximide cs	Lassa entry inh	Shiga inhibitor	HCV inhibitor
O=C(NCCN1CCCCC1)c1cc(OCC(F)(F)F)ccc1OCC(F)(F)F	-12.0%	-12.3%	-2.1	-25.9%	-9.3	-4.5%
c1csc(-c2nn3c(-c4ccncc4)nnc3s2)c1	-1.0%	/	-2.3	/	12.0	/
COc1cccc(C(C(=O)NCc2ccccc2)N2CCN(c3ccccc3F)CC2)c1OC (stereo not drawn)	/	-4.8%	/	/	/	/
CCCCCc1ccc(OCCOCCn2c[n+](C)c3ccccc32)c(CCCCC)c1	/	25.1µM*	-5.8	/	-13.3	10µM*
O=C1C(=O)N(Cc2ccncc2)C(c2cccc(O)c2)/C1=C(\O)c1ccc2c(c1)OCCO2 (stereo not drawn)	/	3.3%	32.0*	/	78.1*	8.1%
CC(=O)c1c(C)[nH]c(C2=NNC(=NC(C)(C)C)SC2)c1C	21.5%[46.1 µM]	36.2%	29.4*	15.2%[46.1 µM]	82.2*	5.2%
CCCC(=O)c1ccc(N2CCN(S(=O)(=O)c3ccccc3)CC2)c(F)c1	?	-28.1%	1.1	3.0%	-5.2	?
COc1cccc(-c2nnc3sc(-c4ccco4)nn23)c1	?	57.8%	39.2*	?	45.4	-17.4%
COc1ccc(Sc2ccc(/C=C3\C(=O)NN(c4ccccc4)C3=O)o2)cc1	?	39.8µM*	-2.0	0.5%	-15.5	-1.3%
Cc1nnc(N2C(=O)C(=O)/C(=C(\O)c3ccc4c(c3)CC(C)O4)C2c2ccccc2)s1 (stereo not drawn)	-0.2%[46.1 µM]	-12.8%	24.7*	?	49.7*	17.9%
COc1cc(COCC(O)CN2CCN(Cc3ccccc3)CC2)cc(OC)c1OC (stereo not drawn)	/	9.7%	-13.2	/	-15.9	-6.3%
COc1cc(/C=N/NC(=O)C23CC4CC(CC(C4)C2)C3)cc(Br)c1O	?	-3.9%	3.6	3.5%	25.6*	14.1%
CCC1CCCCN1C(=O)COC(=O)c1n[nH]c2ccccc12 (stereo not drawn)	11.6%	-8.5%	19.2*	14.0%	-2.8	?
O=C(CCc1nnc(C2(c3ccc(Cl)cc3)CCC2)o1)N1CCCC1	/	13.2%	25.0*	/	74.7*	13.1%
CCn1nc(C)c(/C=N\NC(=O)c2ccc3c(c2)OCO3)c1C	-7.4%[46.1 µM]	-13.8%	38.9*	-2.2%	83.0*	?
O=C(/C=C/c1ccco1)N(Cc1ccccc1F)C1CCS(=O)(=O)C1 (stereo not drawn)	/	3.8%	-1.5	/	-8.5	10.2%
Cn1nnnc1SCC(=O)Nc1ccccc1C(N)=O	/	1.5%	-1.3	/	0.9	12.9%
CNCCCN1c2ccccc2CCc2ccccc21	1.26µM*	-6.9%	-4.1	-11.6%	-12.3	?
C=CCS/C(N)=N\N=C\c1c(O)ccc2ccccc12	/	44.4%	43.6*	/	114.0*	22.4µM*
CCOc1ccc(CN2CCCC(CO)(Cc3ccccc3F)C2)cc1 (stereo not drawn)	/	-24.9%	-2.9	/	-1.3	-16.9%
O=C(/C=C/c1ccccc1)Nn1cnc2ccccc2c1=O	?	-24.8%	21.5*	-0.6%	29.1	-6.4%
COc1ccc(C(CCN(Cc2ccc(OC)c(OC)c2)C(C)=O)c2ccccc2)cc1 (stereo not drawn)	3.9%	?	-5.6	/	-14.8	0.1%
C=CC[C@@H](CC(=O)N[C@@H](CO)Cc1ccccc1)C(=O)N[C@H](COC(=O)[C@@H](CC=C)CC(=O)OC(C)(C)C)Cc1c[nH]c2ccccc12	/	35.5µM*	/	/	/	?
Cc1nn(Cc2ccc(Cl)cc2Cl)c(Cl)c1C(=O)NC1CCCc2ccccc21 (stereo not drawn)	6.0%	20µM*	-3.5	5.2%	-9.9	0.3%
O=C(NCC1CCCCN1)c1cc(OCC(F)(F)F)ccc1OCC(F)(F)F (stereo not drawn)	?	0.0%	-3.9	?	-9.4	10µM*
SMILES	MARV entry inh	FMDV antiviral	Cycloheximide cs	Lassa entry inh	Shiga inhibitor	HCV inhibitor
Cc1ccc(OCCCN2CCOCC2)cc1	0.0%[46.1 µM]	29.1%	20.1*	23.0%[46.1 µM]	19.5*	22.2%
O=C1CCC/C1=C/Nc1cccc(F)c1	16.7%	0.0%	16.3*	6.3%	52.8*	-10.1%
CC1(C)CC(NC(=O)c2cc(COc3cccc(C(F)(F)F)c3)on2)CCO1 (stereo not drawn)	/	-17.4%	29.1*	/	48.1*	?
Cc1ccc(/C=C2\C(=O)NC(=S)N(c3ccccc3F)C2=O)s1	?	?	3.5	?	8.3	?
Cc1ccc(NC(=O)CCn2cccn2)cc1Cl	/	12.3%	/	?	/	/
O=C(OCC(=O)N1CCOCC1)c1ccc(Cl)nc1	10.3%	20.5%	-1.6	24.7%	-3.7	-3.3%
CCOC(=O)[C@]12CCCC=C1N(Cc1ccc3c(c1)OCO3)C(=O)[C@H](CC(=O)N1CCSCC1)C2	/	-4.0%	/	/	/	/
O=C(CSc1cn(Cc2ccccc2)c2ccccc12)N1CCOCC1	/	52.2%	21.3*	/	96.4*	-8.1%
O=C(Cn1cc2c(n1)CCCC2)Nc1cc(-c2cccc(Cl)c2)no1	/	28.1%	28.1*	/	44.5*	1.2%
CCOc1ccc(OCc2ccc(C(=O)N3CCCC3)o2)cc1	?	/	23.9*	-8.6%	54.1*	-21.3%
CCOC(=O)c1ccc(NC(=O)N2CCOCC2)cc1	13.2%	57.7%	35.1	?	98.2*	14.5%
Cc1ccc(C(=O)N2CCN(c3cccc(Cl)c3)CC2)cc1C	?	-0.4%	17.5	-22.4%	-1.8	?
O=C(NC(=S)Nc1cccnc1)c1cccs1	19.6%	49.7%	19.8*	27.8%	42.2*	12.0%
COc1ccc(C(=O)N[C@H](C(=O)Nc2nc3ccccc3[nH]2)C(C)C)cc1	?	14.2%	36.7*	?	75.7*	7.08µM*
Cc1ccc(OCC(=O)NCc2ccccn2)c(Br)c1	12.6%	57.9%	30.7*	?	78.1*	-0.1%
CCn1c(P(C)(=O)O)nc2ccccc21	20.9%	-7.8%	-9.3	-0.5%	-14.3	20.8%
Cc1cccc2c(CCNC(=O)c3ccc([N+](=O)[O-])cc3)c[nH]c12	11.0%	-16.4%	2.6	-13.8%	-7.6	?
Clc1ccc(CSc2ncn[nH]2)cc1	1.0%	28.8%	14.4	12.5%	45.0	-1.9%
O=C(CCNS(=O)(=O)c1ccc2[nH]c(=O)oc2c1)Nc1ccccc1	?	1.4%	-7.5	22.0%[46.1 µM]	7.8	4.8%
COCCNC(=S)N(CCc1c(C)[nH]c2ccccc12)Cc1cccnc1	-8.1%	-7.4%	-3.3	4.3%	43.0	12.5%
O=C(Nc1ccccc1)OCC1CCCN2CCCCC12 (stereo not drawn)	18.1%	14.3%	28.7	13.8%	10.1	9.5%
CCOC(=O)N1CCC(NC(=O)C2=CCN(S(=O)(=O)c3ccc(F)cc3)CC2)CC1	0.2%[46.1 µM]	-25.8%	-2.0	11.7%	-17.3	-22.7%
CC(C)(c1ccccc1)c1ccc(OCc2ccc(C(=O)O)o2)cc1	?	-18.0%	/	?	/	18.8%
O=C(C1=C(O)CCCC1)N1CCOCC1	20.3%[46.1 µM]	/	/	/	/	/
Cc1ccc(C(=O)NC2CCCc3ccccc32)o1 (stereo not drawn)	11.2%	-19.9%	-0.9	1.0%	-7.2	-2.9%
